Assay outcomes from PubChem BioAssay.
TWEAK-Fn14 inh = inhibitors of TWEAK-Fn14 signaling, primary screen, luciferase reporter cells, uHTS; inhibition, % at 10 µM; hit rate 2% among 360,000; AID 1159606, 2016; TWEAK-stimulated Fn14 reporter cells, luciferase luminescence, 8 h; in the data active = inhibition above about 50%
MITF act = activators of MITF-driven TRPM1 promoter reporter, primary screen, cell-based, SK-MEL-5, luciferase, single point; activation, % at 12.5 µM; hit rate 0.75% among 300,000; SK-MEL-5 TRPM1-promoter luciferase, 24 h; % of positive control, neutral wells = 0;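 active = mean activation of at least 80% with every replicate also reaching 80%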;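 note: 0% = neutral control wells and 100% = parthenolide positive control wells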
LGR2 antag = inhibitors of bursicon-induced LGR2 CRE-luciferase signal, primary screen, cell-based, HEK293, CRE-luciferase reporter, bursicon stimulation. Drosophila bursicon receptor LGR2 (rickets). bursicon-stimulated, 4 h. hit rate 0.35% among 380,000. inhibition, % at 9.99 µM;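 active = drop in luminescence signal, shown as inhibition above about 50% in the replicate tests, limit read from the data, passing the limit was not always enough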;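 note: agonist challenge used bursicon conditioned medium at about half maximal strength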
TROY NFkB inh = inhibitors of TROY-driven NF-kB signaling, primary screen, Q293 LMP1-TROYcd cells, NF-kB luciferase, uHTS; Q293 LMP1-TROYcd NF-kB luciferase reporter, 4 h; inhibition, % at 10 µM; hit rate 0.98% among 360,000; AID 1347056, 2019;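 active = compounds whose plate-normalised and pattern-corrected inhibition of the luciferase reporter signal at the single screening dose is 50% or more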
MITF TRPM1 inh = inhibitors of MITF-dependent TRPM1 promoter reporter, primary screen, cell-based, SK-MEL-5, single point, luciferase; SK-MEL-5 TRPM1 promoter luciferase, 24 h; inhibition, % at 12.5 µM; hit rate 0.83% among 330,000; AID 488899, 2010;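 active = mean inhibition across replicates of 60% or more, whatever share of single replicates reaches that level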
EBV LMP1 NFkB = EBV LMP1-driven NF-kappaB luciferase reporter inhibitors, primary screen, cell-based, luminescence, single point; LMP1-induced NF-kappaB luciferase reporter cells; inhibition, % at 12.5 µM; hit rate 0.69% among 350,000; AID 504558, 2011; in the data active = inhibition above about 41%;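 note: 0% = neutral control wells and 100% = reference inhibitor control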
The depositor's hits bear a star; ? = inconclusive; / = no result shown; ! = not confirmed by another sample. Rows were chosen to be rich in hits. Some 3% of all compounds tested hit in one or more screens of this group.

SMILES	TWEAK-Fn14 inh	MITF act	LGR2 antag	TROY NFkB inh	MITF TRPM1 inh	EBV LMP1 NFkB
CCOc1ccc(N(CC(=O)N2CCc3ccccc32)S(=O)(=O)c2c(C)noc2C)cc1	0	-19	20	-8	20	47*
O=C(C[C@H]1CC[C@@H]2[C@H](COC[C@@H](O)CN2Cc2ccccc2F)O1)NCc1ccccc1F	/	/	7	/	/	/
Cc1nc(SCC(=O)Nc2ccc(CN3CCCC3)cc2)c2c(C)c(C)sc2n1	-29	-77	-4	13	77*	-13
Nc1cccc(-c2nc3cc(S(=O)(=O)c4ccc5oc(-c6cccc(N)c6)nc5c4)ccc3o2)c1	-12	/	/	-26	55	14
COCCNC(=O)CN(C(=O)CCC(=O)Nc1ccccn1)c1ccc(F)c(Cl)c1	10	0	/	9	-1	87*
COc1c(CC=C(C)C)c(O)cc2oc(=O)c3c4ccc(O)cc4oc3c12	36	/	/	-4	/	/
Cc1cccc(-c2ccc([C@H]3[C@H](CO)N4C(=O)CN(C(=O)c5cccnc5)C[C@@H]34)cc2)c1	/	/	6	/	/	/
COc1cc([N+](=O)[O-])ccc1NC(=O)CC1SC(=Nc2ccc(F)cc2)N(CCC2=CCCCC2)C1=O (centres undefined)	60*	-34	11	-1	37	28
COC(=O)C[C@H]1C[C@H]2c3cc(NC(=O)CC4CC4)ccc3O[C@H]2[C@@H](CO)O1	/	/	-1	/	/	/
C[C@H](CO)N1C[C@H](C)[C@@H](CN(C)Cc2ccc(Cl)c(Cl)c2)OCCCC[C@H](C)Oc2ccc(NS(=O)(=O)c3ccc(F)cc3)cc2C1=O	/	/	23	/	/	/
Cn1cccc1Cc1nnc(SCC(=O)N2CCCc3ccccc32)n1-c1ccc(F)cc1	35	0	4	0	2	4
CCOC(=O)N1CCN(C(=O)c2ccc3c(=O)n(Cc4ccc(Cl)cc4)c(=S)[nH]c3c2)CC1	-2	6	-16	8	-7	4
CC(=NNC(=O)c1ccncc1)c1ccccc1Cl	-1	8	2	-9	-10	23
Cc1ccc2nc(-c3cccc(N)c3)[nH]c2c1	61*	-14	/	12	14	20
Cc1ccccc1C(=O)O/N=C(\N)c1ccncc1	-17	27	/	-61	-24	56*
CCC(=O)Nc1ccc2c(c1)C(=O)N(C)C[C@H](OC)[C@H](C)CN(C(=O)CN(C)C)[C@@H](C)CO2	/	/	12	/	/	/
C[C@@H](NC(=O)C[C@H]1CC[C@H](NC(=O)CN2CCOCC2)[C@@H](CO)O1)c1ccccc1	/	/	15	/	/	/
Cc1ccc2c(c1)COc1c3ccc(C(=O)O)cc3nn1-2	81*	-68	?	-56	70*	-5
Cc1ccc(S(=O)(=O)N(C)C[C@@H]2Oc3ccc(NS(=O)(=O)c4ccc(Cl)cc4)cc3C(=O)N([C@@H](C)CO)C[C@H]2C)cc1	/	/	26	/	/	/
CCC(C)(C)NC(=O)C(c1ccc(OC)cc1)N(C(=O)CCC(=O)Nc1cc(C)on1)c1ccc(OC)c(OC)c1 (centres undefined)	22	-1	8	-7	3	1
COc1ccc2c3c([nH]c2c1)[C@H](CO)N(C(=O)Nc1ccc(F)cc1)CC31CN(S(=O)(=O)c2cn(C)cn2)C1	/	/	16	/	/	/
Cc1ccc(C(=O)Nc2cccc(NC(=O)c3ccc(C)c([N+](=O)[O-])c3)n2)cc1[N+](=O)[O-]	33	11	-7	13	-11	0
Nc1c(NC(=O)CC[n+]2ccccc2)cccc1[N+](=O)[O-]	52*	-5	/	46	6	2
CCCCOc1ccc(Br)cc1/C(C)=N/NC1=NCCN1	51*	-80	/	31	82*	28
CCC(=O)N1CC2(C1)CN(C(=O)CC)[C@H](CO)c1[nH]c3cc(OC)ccc3c12	/	/	-19	/	/	/
SMILES	TWEAK-Fn14 inh	MITF act	LGR2 antag	TROY NFkB inh	MITF TRPM1 inh	EBV LMP1 NFkB
COc1ccccc1S(=O)(=O)N(C)C[C@@H]1Oc2cc(C#CCC(C)C)ccc2S(=O)(=O)N([C@@H](C)CO)C[C@H]1C	/	/	37	/	/	/
COc1ccc2[nH]c3c(N4CCN(Cc5ccc6c(c5)OCO6)CC4)ncnc3c2c1	38	-5	/	51*	5	20
C[C@H](CO)N1C[C@H](C)[C@@H](CN(C)C(=O)C2CCCCC2)OCCCC[C@H](C)Oc2ccc(NC(=O)NC3CCCCC3)cc2C1=O	/	/	15	/	/	/
CCC(=O)N1CCN(c2ccc(NC(=O)c3ccc([N+](=O)[O-])o3)cc2Cl)CC1	17	-87	5	-10	87*	-48
CNS(=O)(=O)c1cc(Cl)ccc1Sc1ccccc1C(=O)O	-12	/	/	-24	-1	-6
O=[N+]([O-])c1ccc(NC(=S)NCCc2ccc(F)cc2)cc1	66*	-6	29	27	6	-3
Cc1ccc(-c2cnc3c(c2)C(=O)N([C@@H](C)CO)C[C@@H](C)[C@@H](CN(C)Cc2ccccc2C(=O)O)O3)cc1	/	/	5	/	/	/
C=CCOc1ccccc1CNc1ccc2c(c1)OCCO2	91*	-34	/	85*	32	20
COc1ccc2c3c(n(C)c2c1)[C@H](CO)N(C)CC31CCN(C(=O)Nc2c(C)noc2C)CC1	/	/	10	/	/	/
C[C@@H]1CN([C@@H](C)CO)C(=O)c2cc(NC(=O)CCC(F)(F)F)ccc2O[C@@H](C)CCCCO[C@@H]1CN(C)C(=O)Nc1ccc(C(F)(F)F)cc1	/	/	12	/	/	/
Cc1ccc(NCc2nnc(SCC(=O)c3ccc4c(c3)OCCO4)o2)c(C)c1	31	-6	7	77*	9	-5
COc1cccc(-c2ccc(C3[C@@H]4CN(C(=O)C5CC5)C[C@H]3N4)cc2)c1 (some centres undefined)	/	/	62*!	/	/	/
CCn1c2ccccc2c2cc(N)ccc21	-8	-9	/	-2	8	2
CC(=O)Nc1cccc(C(=O)OC(C)C(=O)NCc2ccc3c(c2)OCO3)c1 (centres undefined)	8	8	5	-3	-8	-5
C[C@H](CO)N1C[C@H](C)[C@@H](CN(C)C(=O)CCCN(C)C)OCCCC[C@H](C)Oc2ccc(NC(=O)Nc3ccc(C(F)(F)F)cc3)cc2C1=O	/	/	-23	/	/	/
COc1ccc(Nc2ccnc(Nc3ccc(OC)cc3)n2)cc1	64*	25	-61	24	-31	-11
Cc1onc(-c2c(Cl)cccc2Cl)c1C(=O)NC1C(=O)N2C1SC(C)(C)C2C(=O)O (centres undefined)	13	-7	-1	9	8	0
Cc1ccccc1CS(=O)(=O)c1nnc([C@H](Cc2ccccc2)NC(=O)OC(C)(C)C)o1	10	-82	22	2	83*	7
Cn1nnnc1Sc1ncnc2scc(-c3ccccc3C(F)(F)F)c12	28	-40	?	9	43	4
